Records with an inconclusive call do not appear. Peptide text beside a SMILES is read from it.

A short description of this assay: qHTS Assay for Lipid Storage Modulators (AID 1519). As to conditions: Drosophila S3 cells, BODIPY lipid droplet/cell ratio, laser cytometry; measured here: cell count channel max response; cells loaded with oleic acid. The procedure, abridged: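 Cells seeded at 5,000 per well were treated with compounds over a concentration series and loaded with oleic acid (400 uM, as added). Lipid droplet fluorescence (488 nm excitation, 500-530 nm channel) was read by laser-scanning cytometry and normalized to 20 uM Triacsin C.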
On to `O=c1[nH]c(Cl)nc2c1ncn2C1OC(CO)C(O)C1O` (stereo not given), for which the max response worked out at 2.53%.

Regarding `Nc1nc2c(ncn2C2OC(CO)CC2O)c(=O)[nH]1` (stereo not given), the max response turned out to be 3.55%.

Regarding `CS(=O)(=O)c1ccc(C(O)C(CO)NC(=O)C(Cl)Cl)cc1` (stereo not given), the max response turned out to be 3.52%.

Consider `CC1(C)CC2C1CC[C@]1(C)CCC3C(C(=O)O)CC(=O)O[C@]32C1` (stereo not given in full), for which the max response was 4.93%.

With `CC(=O)Oc1ccc2c(c1OC(C)=O)OCC1(O)Cc3c(cc(OC(C)=O)c(OC(C)=O)c3OC(C)=O)C21` (stereo not given), the max response is 9.82%.

With `CC1=CC2C(C(C)C)CCC(C)(O)C2CC1` (stereo not given), the max response is -7.33%.

Consider `O=C(/C=C/C(=O)Oc1ccccc1C(=O)O)Oc1ccccc1C(=O)O`, for which the max response is 4.07%.

In the case of `COc1ccc(-c2oc3c(CC=C(C)C)c(O[C@H]4OC(CO)C(O)C(O)C4O)cc(O)c3c(=O)c2O[C@@H]2OC(C)C(O)C(O)C2O)cc1` (stereo not given in full), the max response amounted to 22%.

In the case of `C=C1CCC(O)C/C1=C/C=C1\CCC[C@@]2(C)C(C(C)/C=C/C(C)C(C)C)CC[C@@H]12` (stereo not given in full), the max response came to 33.4%.

With `CC1O[C@@H](Oc2c(-c3ccc(O)c(O)c3)oc3cc(O)cc(O)c3c2=O)C(O)C(O)C1O` (stereo not given in full), the max response worked out at 19.3%.

Take `CCOc1ccc(C(=O)c2ccc(O)c(O)c2O)cc1`: the max response is -5.66%.

Take `CC(C)CC(NC(=O)CN)C(=O)NC(Cc1ccccc1)C(=O)O` (stereo not drawn) (H-Gly-Leu-Phe-OH; configuration not given here): the max response amounted to 3.97%.

For `CC(=O)Oc1ccc2c(c1)CCC1C2CC[C@]2(C)C(=O)CCC12` (stereo not given in full), the max response was -13.1%.

Consider `O=C(O)c1ccc2c(c1)OCO2`, for which the max response turned out to be 14.4%.

For the compound `CC(=O)OC1CC[C@@]2(C)C3=CC(=O)[C@]4(C)C(CC5OC6(OCC(C)CC6Br)C(C)C54)C3CC[C@H]2C1` (stereo not given in full), the max response was -17.7%.
